Measured potencies and affinities stand elsewhere. Active and inactive are the calls of the source.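 The calls were made as follows: active = a dose-response curve fit returns a half-maximal inhibitory concentration, extrapolated values included; inactive = the fit returns no such concentration.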
Target: HMG-CoA reductase [Enterococcus faecalis] (UniProt Q9FD70)
Test: class II HMG-CoA reductase inhibition potency – biochemical, Enterococcus faecalis, confirmation (AID 1233);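 also: 0% = full reaction carrier wells and 100% = background wells lacking mevalonate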
Details: purified E. faecalis HMGR, NADPH absorbance 340 nm kinetics; series mostly up to 100 µM; inhibition: at the top concentration

inhibition, inactive:
Cc1ccc(S(=O)(=O)N2CCCCC2)cc1C(=O)N1CCN(c2ccccn2)CC1 -1.95%
CN(C)c1ccc2c3c(ccc(N(C)C)c13)COC2 -7.56%
COc1oc(-c2ccc(Cl)cc2)nc1C(F)(F)F -9.81%
Fc1ccccc1CSc1nncn1NC/C=C/c1ccccc1 -5.49%
O=C(COC(=O)CCc1c[nH]c2ccccc12)NC1CCS(=O)(=O)C1 (stereo not drawn) -4.04%
CCN(CC)c1ccc(-c2n[nH]c(=S)n2-c2ccccc2C)cc1 -8.49%
CNC(=S)N/N=C(\C)c1ccc(N2CCOCC2)cc1 2.77%
CCCn1c(=S)[nH]c2ccccc2c1=O -12.6%
CC(=O)N1CC2(C)CN(C(C)=O)CC(C)(C1)C2 -9.15%
COc1ccc(CCNC(=O)CCNC(=O)c2ccc(Cl)cc2)cc1OC -6.35%
CCOC(=O)Cc1csc(NC(=O)COc2cccc(C)c2)n1 -3.23%
N#Cc1c(/N=C/c2ccco2)sc2c1CCCCC2 -3.07%
OCCC1CN(Cc2cccs2)CCN1Cc1ccccc1 (stereo not drawn) -9.42%
Cn1nnnc1SCC(=O)c1ccc(Br)s1 0.87%
Cc1ccc(S(=O)(=O)N2CCCC(C(=O)NCCCN3CCCCC3C)C2)cc1 (stereo not drawn) -0.54%
O=C(Nc1ccccc1)C(Cc1ccccc1)NC(=O)C12CC3CC(CC(C3)C1)C2 (stereo not drawn) -2.25%
CCN1C(=O)/C(=C\C=C\c2ccccc2[N+](=O)[O-])SC1=S -12.6%
CSc1ccc(C2CC(=O)Nc3nc(SC)[nH]c(=O)c32)cc1 (stereo not drawn) -0.1%
CCCCCC/C(C)=C1/SC(=S)NC1=O -9.92%
Cc1c(NC2(c3nnnn3-c3ccc(Br)cc3)CCCCC2)c(=O)n(-c2ccccc2)n1C -7.18%
COc1cccc(Nc2nc(C)cc(C)c2C#N)c1 0.73%
CCC1(CC)C(=O)NN(c2ccccc2)C1=O -1.66%
O=C(Nc1ccccn1)c1cccc(S(=O)(=O)N2CCOCC2)c1 -7.13%
CCOC(=O)C(CC)n1cnc2c(nnn2-c2ccc(OC)cc2)c1=O (stereo not drawn) -3.04%
CCCn1c(C(O)c2ccc(OC)cc2)nc2ccccc21 (stereo not drawn) 2.18%
CCn1c2ccccc2c2cc(NC(=O)CSc3nnc(-c4ccc(OC)c(OC)c4)n3N)ccc21 0.13%
Cc1ccc(C(=O)NCc2ccccc2)c(F)c1F -0.35%
CC[n+]1c(C)n(-c2ccccc2)c2ccc(C(=O)OC)cc21 -3.04%
C=CCn1cnc2c(nnn2-c2ccc(Cl)cc2)c1=O -3.27%
Cc1ccccc1NC(=S)NCc1ccc2c(c1)cc(C)n2C -9.31%
NCCc1nnc(SCc2ccc(F)cc2)o1 0.65%
CCCCC1C2=C(CC(C)(C)CC2=O)OC2=C1C(=O)CC(C)(C)C2 0.17%
Cc1cc(C)nc(N(C#N)CC(=O)N2CCC(C(N)=O)CC2)n1 -2.81%
CC(=O)c1ccc(N2CCN(C(=O)Cc3n[nH]c(=O)c4ccccc34)CC2)cc1 -5.17%
Cc1cccc(Nc2nnc(SCC(=O)Nc3ncc(C(F)(F)F)cc3Cl)s2)c1C -4.11%
COc1ccccc1-c1c(C(F)(F)F)oc2cc(OC(=O)c3cccc([N+](=O)[O-])c3C)ccc2c1=O -3.18%
CCCS(=O)(=O)N1CCN(C(=O)c2ccc(-c3ccccc3)cc2)CC1 -1.69%
Cc1cc(C(=O)NN=C2CCCCC2)c2ccccc2n1 -3%

Source: PubChem BioAssay AID1233 (SRMLSC, 2008)
